Data on seven compounds can be found in PubChem BioAssay (NCATS).

Structures are written as SMILES. Results filed as inconclusive are left out. The source made the active and inactive calls. Unless noted, calls come from the whole dose curve; as a rule, active = well fitted curve in either direction with a large enough effect (not every such curve was filed as active); inconclusive = small, poorly fitted or top-dose-only effect, or another doubt; inactive = flat fitted curve, though single readings scatter.

Assay [1] concerns the target Lysosomal acid glucosylceramidase (Homo sapiens) (UniProt P04062). Kind of assay: Glucocerebrosidase-p2 (AID 348; in the data active = potency below about 10 µM; note: potency is the fitted concentration of half-maximal effect). As to conditions: purified GBA, blue fluorogenic substrate, 40 min. In outline:
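Normal human glucocerebrosidase (0.2 nM) with blue fluorogenic substrate (80 uM final) in citrate/phosphate pH 5.9 with 10mM sodium taurocholate, 0.01% tween-20; 40 min RT, NaOH/glycine stop; fluorescence Ex 365/Em 440; AC50 from a titration from 0.6 nM upwards.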

Assay [2] is described as follows: AP1 Signaling Pathway (AID 357). Note: % is set by controls: 0 for no effect and ±100 for the full control effect. The note with it: ME-180 AP-1-bla reporter, EGF-induced, beta-lactamase ratio, 5 h; at 7.69 µM (top of the series) unless noted. In outline: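 Cells are seeded overnight, exposed to compound titrations and an EC50 level of EGF for 5 hours at 37 °C, then loaded with CCF4 dye for 2.5 hours. Beta-lactamase activity under the AP-1 element is read as a blue/green ratio.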

For assay [3], the target named is Cytochrome P450 1A2 (Homo sapiens) (UniProt P05177). Kind of assay: p450-cyp1a2 (AID 410; calls by dose curve; note: potency is the fitted concentration of half-maximal effect;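 for activity change, negative = inhibition: -100% = full effect of reference inhibitor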). In outline: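 20nM CYP1A2, 100uM Luciferin-ME (=Km), 100mM KPO4; cpd 10 min RT; +NADPH regen, 60 min RT; stop/detect 20 min; luminescence. Normalized to furafylline 57 uM = full inhibition.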
A short description of assay [4]: Stat Signaling Pathway (AID 446).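 Note: ME-180 cervical cancer cells given 40 pM IL-6 alongside compound; SIE-controlled beta-lactamase reporter measured as 460/530 nm FRET emission ratio; % is set by controls: 0 for no effect and ±100 for the full control effect.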 The note with it: ME-180 (cervical carcinoma) SIE beta-lactamase reporter, IL-6 stimulated, 5 h; at 7.69 µM (top of the series) unless noted. In outline: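 Emission at 460 and 530 nm (excitation 405 nm) reports SIE-controlled beta-lactamase in ME-180 cells. Cells received compound with 40 pM IL-6 for 5 hrs at 37 C; data scaled between 300 pM IL-6 and 125 nM JAK-inhibitor controls.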

The target of assay [5] is Glucocorticoid receptor (Homo sapiens) (UniProt P04150). As to the kind of experiment: GR-GFP Redistribution (AID 450;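 active = compounds whose dose series gives a full or clear partial fitted curve of increased nuclear translocation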; note: potency is the fitted concentration of half-maximal effect). As to conditions: U2OS GR-GFP nuclear translocation, laser cytometry, 2 h.
Assay [6] has the same target. Kind of assay: GR-EFC Redistribution (AID 451; calls by dose curve; note: potency is the fitted concentration of half-maximal effect). The note with it: CHO-K1 GR-EFC translocation, beta-gal luminescence, 2 h. In outline: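 Translocation of GR-ED fusion to nuclear EA restores b-gal, read by luminescence after 1 h room-temperature detection. Engineered CHO-K1 biosensor cells, 1,000/well, exposed 2 h at 37 C to titrations up to 46 uM final.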
The target in assay [7] is Mitogen-activated protein kinase 10 (Mus musculus) (UniProt Q61831). As to the kind of experiment: JNK3 AlphaScreen Assay (AID 530).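 Note: kinase came from lysate of stimulated human HepG2 cells; signal reports phosphorylation of biotinylated GST-cJun 1-79 at Ser73 with 10 µM ATP; % is set by controls: 0 for no effect and ±100 for the full control effect.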 In outline:
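Kinase buffer: 20 mM Tris-HCl pH 7.6, 10 mM MgCl2, 1 mM DTT, 0.1 mM Na3VO4, 0.01% Tween-20; ATP 10 uM. Substrate biotin-GST-cJun(1-79), enzyme from activated HepG2 lysates. Detection by Ser73 phospho-antibody AlphaScreen.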
In general terms: Bead proximity is the source of the signal in Alpha formats.

Assay [8] has as its target Cytochrome P450 3A4 (Homo sapiens) (UniProt P08684). As to the kind of experiment: qHTS Assay for Inhibitors and Substrates of Cytochrome P450 3A4 (AID 884; active = well fitted curve in the direction sought with a large enough effect; an effect the other way counts as inactive or inconclusive; note: potency is the fitted concentration of half-maximal effect; nearly all actives have a fitted effect of over 50% in size). An outline of the steps: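 Luminescent readout of luciferin produced by CYP3A4 (20 nM) dealkylation of Luciferin-PPXE, 25 uM (its KM). NADPH-driven reaction ran 60 min at RT after 10 min compound preincubation; data scaled to 57 uM ketoconazole as 100% inhibition.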
(Quantitative high-throughput screening tests each substance at several concentrations.)

Assay [9] has the same target. As to the kind of experiment: qHTS Assay for Activators of Cytochrome P450 3A4 (AID 885; active = well fitted curve in the direction sought with a large enough effect; an effect the other way counts as inactive or inconclusive; note: nearly all actives have a fitted effect of over 65% in size). In outline:
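Activators are scored by enhanced luminescence from CYP3A4 conversion of luciferin-PPXE (25uM, equal to KM) to luciferin, after 60 min at RT with an NADPH-regenerating system.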

The nature of assay [10]: qHTS Assay for Lipid Storage Modulators (AID 1519; calls by dose curve). As to conditions: Drosophila S3 cells, BODIPY lipid droplet/cell ratio, laser cytometry, cells loaded with oleic acid; for activity change, negative = inhibition: at 57.5 µM (top of the series). In outline: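 Cells seeded at 5,000 per well were treated with compounds over a concentration series and loaded with oleic acid (400 uM, as added). Lipid droplet fluorescence (488 nm excitation, 500-530 nm channel) was read by laser-scanning cytometry and normalized to 20 uM Triacsin C.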

Assay [11] concerns the target Dual specificity protein kinase CLK4 (Homo sapiens) (UniProt Q9HAZ1). Kind of assay: qHTS Assay for Inhibitors of CDC-like Kinase 4 (ADP-Glo Assay) (AID 1771; active = well fitted curve in the direction sought with a large enough effect; an effect the other way counts as inactive or inconclusive; note: nearly all actives have a fitted effect of over 70% in size; note: potency is the fitted concentration of half-maximal effect). An outline of the steps:
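25 nM Clk4, 100 uM RS peptide, 1 uM ATP (final); 2 mM MgCl2, 0.5 mM EGTA, 2.5 mM DTT, 0.01% Triton X-100; 1 hr RT. ADP-Glo readout: ATP depletion 45 min, conversion/luciferase 30 min, luminescence.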

The target of assay [12] is Ubiquitin carboxyl-terminal hydrolase 1 (Homo sapiens) (UniProt O94782). As to the kind of experiment: Inhibitors of USP1/UAF1: Pilot qHTS (AID 504865; active = well fitted curve in the direction sought with a large enough effect; an effect the other way counts as inactive or inconclusive;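 note: rhodamine fluorescence freed from ubiquitin-rhodamine substrate followed over time; top concentration of the series differs between compounds; % is set by controls: 0 for no effect and ±100 for the full control effect; nearly all actives have a fitted effect of over 35% in size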). In outline:
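Kinetic fluorescence assay: 1nM USP1/UAF1, 15 min compound preincubation, then 150nM Ub-Rho; 480/540 nm.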

Assay [13] is described as follows: NFAT Signaling Pathway (AID 444).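 Note: carbachol stimulus at about its EC50 of 1 µM final; % is set by controls: 0 for no effect and ±100 for the full control effect.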 As to conditions: Jurkat NFAT-bla M1, carbachol, beta-lactamase ratio, 5 h; at 7.69 µM (top of the series) unless noted. An outline of the steps: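 Read-out: CCF4 FRET ratio (460 nm/530 nm) after 1 h RT dye loading, used for %activity and AC50 from titration series. Cells: Jurkat NFAT-β-lactamase/M1 line, treated with compound plus 1 uM carbachol for 5 h, 37 °C.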

The target of assay [14] is 3',5'-cyclic-AMP phosphodiesterase 4B (Homo sapiens) (UniProt Q07343). As to the kind of experiment: qHTS Assay for Inhibitors of PDE-IV (AID 607; active = well fitted activation curve with a large enough effect in the main read-out, with a control signal flat, not every such curve was filed as active; note: % of control where 0% means no effect). In outline:
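The readout is membrane depolarisation from a cAMP-sensing CNG channel, detected with a potential dye at ex 535/em 590. Cells were HEK293-derived (endogenous PDE-IV) at 1000 cells/well, titrated up to 22.9 uM final.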

The target of assay [15] is Dual specificity protein kinase CLK4 (Homo sapiens) (UniProt Q9HAZ1). Kind of assay: qHTS Assay for Inhibitors of CDC-like Kinase 4 (Kinase-Glo Assay) (AID 1770; active = well fitted curve in the direction sought with a large enough effect; an effect the other way counts as inactive or inconclusive; note: % is set by controls: 0 for no effect and ±100 for the full control effect; nearly all actives have a fitted effect of over 65% in size). An outline of the steps: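 Inhibition was judged from remaining ATP, measured by Ultra-Glo luciferase bioluminescence after Clk4 (25 nM) had acted on RS peptide at 1 uM ATP for 4.5 hours, room temperature.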

Assay [16] shares this target. As to the kind of experiment: qHTS Assay for Inhibitors of CDC-like Kinase 4 (ADP-FP Assay) (AID 1795; active = well fitted curve in the direction sought with a large enough effect; an effect the other way counts as inactive or inconclusive;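 note: recombinant human CLK4 phosphorylating RS repeat peptide at 1 µM ATP; % is set by controls: 0 for no effect and ±100 for the full control effect; nearly all actives have a fitted effect of over 60% in size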). An outline of the steps: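 Inhibition of ADP formation by 6.25 nM Clk4 is measured using 1 uM ATP and 100 uM RS repeat peptide over one hour. Produced ADP displaces a fluorescent tracer from antibody, lowering polarization.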
The nature of assay [17]: Confirmation and Secondary Assay for Modulators of Hemoglobin Beta Chain Splicing at IVS2 654 locus (AID 910; active = well fitted curve in the direction sought with a large enough effect; an effect the other way counts as inactive or inconclusive;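 note: HeLa cells stably carrying EGFP split by mutant beta-globin IVS2-654 intron; per-well total GFP intensity by laser scanning cytometry after 2-day treatment; % of control where 0% means no effect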). In outline: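 Readout: per-well total peak green fluorescence (488 nm ex, 500–520 nm em) from objects 5–250 µm, reflecting correct splicing of an EGFP-654 reporter. Compounds were applied for 2 days at 37 °C to overnight-plated HeLa EGFP-654 cells; controls were DMSO and 500 nM IVS2-654 PNA.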

Assay [18] can be described thus: Confirmation and Secondary Assay for Modulators of Hemoglobin Beta Chain Splicing at IVS2 705 locus (AID 930; active = well fitted curve in the direction sought with a large enough effect; an effect the other way counts as inactive or inconclusive;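 note: HeLa cells stably expressing the EGFP-705 splicing reporter; GFP fluorescence per well restored by corrected splicing of the IVS2-705 intron in EGFP; % of control where 0% means no effect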). An outline of the steps:
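Fluorescence gain (488 nm laser, 500-520 nm PMT) reflects restored correct splicing of a mutant IVS2-705 intron inside EGFP in stably transfected HeLa cells after 2-day compound treatment.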

Where [19] appears, read: measured here: cell count channel max response.
The mark [20] stands for this setting: measured here: lipid channel max response.

Sequence of Dual specificity protein kinase CLK4 (Homo sapiens) (Q9HAZ1 whole entry, looked up): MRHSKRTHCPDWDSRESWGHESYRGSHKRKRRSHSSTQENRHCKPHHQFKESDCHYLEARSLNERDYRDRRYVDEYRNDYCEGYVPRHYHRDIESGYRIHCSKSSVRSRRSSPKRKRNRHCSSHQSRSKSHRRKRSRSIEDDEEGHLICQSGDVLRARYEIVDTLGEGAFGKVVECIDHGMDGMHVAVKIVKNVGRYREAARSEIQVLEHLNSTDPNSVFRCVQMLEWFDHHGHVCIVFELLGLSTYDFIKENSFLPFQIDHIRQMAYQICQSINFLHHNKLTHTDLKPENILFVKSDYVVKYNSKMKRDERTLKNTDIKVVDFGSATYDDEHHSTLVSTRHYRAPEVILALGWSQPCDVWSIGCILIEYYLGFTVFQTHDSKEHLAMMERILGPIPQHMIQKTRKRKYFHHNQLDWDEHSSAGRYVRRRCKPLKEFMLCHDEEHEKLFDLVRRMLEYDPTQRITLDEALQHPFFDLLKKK
Sequence of Cytochrome P450 1A2 (Homo sapiens) (P05177 whole entry, looked up): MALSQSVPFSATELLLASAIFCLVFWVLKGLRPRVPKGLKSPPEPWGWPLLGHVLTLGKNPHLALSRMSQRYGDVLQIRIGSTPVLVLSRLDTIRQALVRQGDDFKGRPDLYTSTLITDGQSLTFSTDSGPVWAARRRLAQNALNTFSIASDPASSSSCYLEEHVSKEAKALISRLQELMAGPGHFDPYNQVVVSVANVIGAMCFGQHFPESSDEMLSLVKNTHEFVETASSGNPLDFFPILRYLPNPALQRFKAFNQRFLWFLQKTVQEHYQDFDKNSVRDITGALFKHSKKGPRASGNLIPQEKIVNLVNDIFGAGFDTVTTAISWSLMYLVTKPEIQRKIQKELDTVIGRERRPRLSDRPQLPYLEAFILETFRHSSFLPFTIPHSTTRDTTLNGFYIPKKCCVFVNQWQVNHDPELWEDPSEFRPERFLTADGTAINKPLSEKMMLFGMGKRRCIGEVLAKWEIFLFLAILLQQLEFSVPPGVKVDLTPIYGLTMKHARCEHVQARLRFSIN
Sequence of Cytochrome P450 3A4 (Homo sapiens) (P08684 whole entry, looked up): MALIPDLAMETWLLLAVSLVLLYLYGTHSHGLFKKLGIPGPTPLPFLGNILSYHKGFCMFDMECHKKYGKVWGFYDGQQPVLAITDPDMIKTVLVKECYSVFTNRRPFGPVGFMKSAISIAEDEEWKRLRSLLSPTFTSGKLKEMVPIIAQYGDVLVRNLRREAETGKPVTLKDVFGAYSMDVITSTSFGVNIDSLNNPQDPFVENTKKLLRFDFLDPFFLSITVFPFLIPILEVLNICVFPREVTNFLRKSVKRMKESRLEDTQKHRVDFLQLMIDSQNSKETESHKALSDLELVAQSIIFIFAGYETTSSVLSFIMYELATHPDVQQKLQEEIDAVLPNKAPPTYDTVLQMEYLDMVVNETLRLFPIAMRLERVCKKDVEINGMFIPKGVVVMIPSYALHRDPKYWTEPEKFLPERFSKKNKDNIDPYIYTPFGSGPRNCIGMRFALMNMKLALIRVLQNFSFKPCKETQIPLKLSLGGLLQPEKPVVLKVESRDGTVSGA
Sequence of Ubiquitin carboxyl-terminal hydrolase 1 (Homo sapiens) (O94782 whole entry, looked up): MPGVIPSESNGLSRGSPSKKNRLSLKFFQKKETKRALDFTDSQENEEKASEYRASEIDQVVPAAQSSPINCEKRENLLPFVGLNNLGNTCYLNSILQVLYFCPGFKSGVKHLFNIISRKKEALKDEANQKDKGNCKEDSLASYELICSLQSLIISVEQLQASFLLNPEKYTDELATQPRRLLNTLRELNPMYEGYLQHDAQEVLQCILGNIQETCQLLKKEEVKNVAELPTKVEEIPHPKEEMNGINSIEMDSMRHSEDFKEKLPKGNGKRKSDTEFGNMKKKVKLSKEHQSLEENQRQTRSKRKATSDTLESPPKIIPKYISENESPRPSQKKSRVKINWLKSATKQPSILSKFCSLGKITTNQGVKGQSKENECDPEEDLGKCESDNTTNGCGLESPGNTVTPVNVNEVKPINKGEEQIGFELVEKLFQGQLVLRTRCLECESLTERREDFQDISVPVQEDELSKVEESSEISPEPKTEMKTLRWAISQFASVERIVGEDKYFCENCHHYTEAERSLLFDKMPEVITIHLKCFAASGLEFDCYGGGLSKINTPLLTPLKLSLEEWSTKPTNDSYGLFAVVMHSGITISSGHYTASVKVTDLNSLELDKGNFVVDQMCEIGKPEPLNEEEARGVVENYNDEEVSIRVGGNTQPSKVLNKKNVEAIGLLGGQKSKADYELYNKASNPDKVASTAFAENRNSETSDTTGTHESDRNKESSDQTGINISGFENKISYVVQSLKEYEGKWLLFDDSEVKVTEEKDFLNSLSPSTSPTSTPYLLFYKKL
Sequence of Glucocorticoid receptor (Homo sapiens) (P04150 whole entry, looked up, the tested form may be a part): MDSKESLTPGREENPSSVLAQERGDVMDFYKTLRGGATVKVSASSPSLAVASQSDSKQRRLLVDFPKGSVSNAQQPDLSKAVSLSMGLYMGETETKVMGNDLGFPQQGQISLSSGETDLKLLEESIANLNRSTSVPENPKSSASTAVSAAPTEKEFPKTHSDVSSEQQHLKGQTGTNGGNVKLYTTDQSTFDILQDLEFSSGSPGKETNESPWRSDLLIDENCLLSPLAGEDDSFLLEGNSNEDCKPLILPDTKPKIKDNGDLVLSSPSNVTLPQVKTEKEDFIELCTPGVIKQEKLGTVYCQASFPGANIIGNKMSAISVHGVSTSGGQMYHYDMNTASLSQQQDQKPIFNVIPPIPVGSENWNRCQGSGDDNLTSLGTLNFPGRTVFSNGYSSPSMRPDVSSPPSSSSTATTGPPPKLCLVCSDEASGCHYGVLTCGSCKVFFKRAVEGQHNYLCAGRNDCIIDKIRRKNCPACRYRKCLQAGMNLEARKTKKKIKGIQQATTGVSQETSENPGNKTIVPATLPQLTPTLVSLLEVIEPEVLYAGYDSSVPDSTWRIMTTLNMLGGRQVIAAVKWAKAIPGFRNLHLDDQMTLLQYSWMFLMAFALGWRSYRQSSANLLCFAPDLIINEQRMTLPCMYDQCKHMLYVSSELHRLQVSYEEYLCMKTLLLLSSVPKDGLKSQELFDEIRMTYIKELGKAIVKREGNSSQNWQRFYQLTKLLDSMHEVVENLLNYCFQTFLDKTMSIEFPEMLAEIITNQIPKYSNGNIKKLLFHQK
Sequence of Lysosomal acid glucosylceramidase (Homo sapiens) (P04062 whole entry, looked up): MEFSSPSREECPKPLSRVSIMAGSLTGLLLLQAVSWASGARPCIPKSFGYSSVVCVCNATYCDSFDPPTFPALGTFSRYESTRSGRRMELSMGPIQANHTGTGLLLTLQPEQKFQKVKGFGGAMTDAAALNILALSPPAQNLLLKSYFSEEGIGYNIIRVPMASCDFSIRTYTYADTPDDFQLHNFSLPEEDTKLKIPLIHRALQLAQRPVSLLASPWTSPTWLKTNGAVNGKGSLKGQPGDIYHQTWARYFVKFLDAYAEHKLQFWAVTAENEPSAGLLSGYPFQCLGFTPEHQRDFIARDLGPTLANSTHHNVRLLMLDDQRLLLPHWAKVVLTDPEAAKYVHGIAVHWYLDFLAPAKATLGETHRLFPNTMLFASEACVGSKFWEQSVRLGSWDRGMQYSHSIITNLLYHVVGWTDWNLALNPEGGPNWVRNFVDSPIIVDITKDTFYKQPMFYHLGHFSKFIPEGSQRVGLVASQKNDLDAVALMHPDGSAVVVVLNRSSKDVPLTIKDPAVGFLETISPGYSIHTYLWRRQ
Sequence of 3',5'-cyclic-AMP phosphodiesterase 4B (Homo sapiens) (Q07343 whole entry, looked up): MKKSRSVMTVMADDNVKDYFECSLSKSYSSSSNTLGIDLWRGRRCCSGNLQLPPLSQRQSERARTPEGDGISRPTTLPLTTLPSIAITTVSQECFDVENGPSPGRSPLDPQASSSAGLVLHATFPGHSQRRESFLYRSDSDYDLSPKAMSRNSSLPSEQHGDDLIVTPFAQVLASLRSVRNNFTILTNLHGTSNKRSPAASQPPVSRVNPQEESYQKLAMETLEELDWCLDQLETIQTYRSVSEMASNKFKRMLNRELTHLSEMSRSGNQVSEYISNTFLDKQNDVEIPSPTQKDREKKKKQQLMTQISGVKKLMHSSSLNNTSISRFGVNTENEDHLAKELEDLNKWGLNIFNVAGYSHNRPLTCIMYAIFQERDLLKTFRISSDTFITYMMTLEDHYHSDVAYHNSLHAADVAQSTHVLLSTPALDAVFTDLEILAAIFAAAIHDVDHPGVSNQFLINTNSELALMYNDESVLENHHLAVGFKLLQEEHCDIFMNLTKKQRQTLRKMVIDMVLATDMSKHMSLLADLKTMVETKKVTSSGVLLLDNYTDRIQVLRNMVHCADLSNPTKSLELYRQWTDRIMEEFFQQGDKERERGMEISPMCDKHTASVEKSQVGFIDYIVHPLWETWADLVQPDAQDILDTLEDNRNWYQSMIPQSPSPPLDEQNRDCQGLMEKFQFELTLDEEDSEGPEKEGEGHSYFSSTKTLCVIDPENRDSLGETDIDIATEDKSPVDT

In the case of `COc1cccc(Nc2ncc3nc(C)c(=O)n(CCc4ccccc4)c3n2)c1`, the Potency in [1] is > 11.4 µM (inactive); in assay [3], 5.01 µM (active); in assay [5] it was > 9.22 µM (inactive); in [6] it was > 46 µM (inactive); in assay [8] it was 7.94 µM (active); in [11] it was 7.08 µM (active). The results for the activity change, negative = inhibition in [2] and in assay [10] were -17.7% (inactive) and -2.06% (inactive), respectively. Besides, the activity, negative = inhibition in [4] is -6.89% (inactive). The compound was called inactive in assay [7]. The Potency entry in [9] and in assay [12] was “inactive” throughout. In addition, the max response in assay [10] (setting [19]) was -10.5%; in assay [10] (setting [20]), -13.8%.

Regarding `CCNc1ncc2nc(C)c(=O)n(CCC#N)c2n1`, the Potency is > 11.4 µM (inactive) in [1], 12.6 µM (active) in assay [3], > 9.22 µM (inactive) in [5] and > 46 µM (inactive) in assay [6]. Moreover, the results for the activity change, negative = inhibition in assay [2], in [13] and in assay [10] were -5.37% (inactive), 8.37% (inactive) and 3.22% (inactive), respectively. Further, the activity, negative = inhibition in assay [4] was -4.05% (inactive). In assay [7], the call was inactive. Moreover, the Potency entry in assay [14], in [15], in assay [16] and in assay [12] was “inactive” in each case. The max response was -0.74% in [10] (setting [19]) and 2.02% in assay [10] (setting [20]).

Regarding `Cc1cccc(CNc2ncncc2-c2cccc(C#N)c2)c1`, the Potency was > 11.4 µM (inactive) in assay [1]; 2.51 µM (active) in assay [3]; > 46 µM (inactive) in assay [5]; > 46 µM (inactive) in assay [6]; 0.199 µM (active) in [8]. The activity change, negative = inhibition in [2] is 0.377% (inactive); in assay [13], -8.33% (inactive); in assay [10], 4.89% (inactive). In addition, in assay [4], the activity, negative = inhibition is 14.8% (inactive). For the same compound, the call in [7], in assay [17] and in [18] was inactive. For the same compound, the Potency result in [14] and in [9] was “inactive” in each case. The max response was 9.06% in assay [10] (setting [19]) and 15.9% in assay [10] (setting [20]).

Regarding `CCCn1c(C)nc2c(NCc3ccccc3)nc(C)nc21`, in [7], the compound was called inactive. For the same compound, the Potency result in [9] was “inactive”.

For the compound `COc1ccc(-n2c(=O)c(-c3cccs3)nc3cnc(N4CCOCC4)nc32)cc1`, the Potency in assay [1] was > 11.4 µM (inactive); in assay [3], 12.6 µM (active); in [5] it was > 9.22 µM (inactive); in assay [6], > 46 µM (inactive). In addition, the activity change, negative = inhibition in assay [2] is 0.656% (inactive); in assay [10], 5.16% (inactive). Moreover, the call in assay [7] was inactive. The Potency entry in assay [14], in assay [9], in [15], in assay [11], in assay [16] and in assay [12] was “inactive” throughout. Moreover, the values for the max response in assay [10] (setting [19]) and in assay [10] (setting [20]) were 28.1% and 27.2%, respectively.

As to `Cc1nc2cnc(Oc3ccccc3)nc2n(C)c1=O`, the Potency in [1] was > 11.4 µM (inactive); in assay [3], 12.6 µM (active); in assay [5], > 9.22 µM (inactive); in [6], > 46 µM (inactive). The figures for the activity change, negative = inhibition in assay [2], in [13] and in assay [10] were -8.04% (inactive), -5.98% (inactive) and 6.1% (inactive), respectively. In assay [4], the activity, negative = inhibition was -10.2% (inactive). Also, in [7], the outcome was inactive. The Potency result in assay [14], in [15], in assay [11], in assay [16] and in assay [12] was “inactive” throughout. The figures for the max response in assay [10] (setting [19]) and in assay [10] (setting [20]) were 14.9% and 19.9%, respectively.

With `COc1ccc(C(=O)N2CCC3(CCN(C)CC3)CC2)cc1`, the Potency in assay [1] is > 11.4 µM (inactive); in assay [6], > 46 µM (inactive). The activity change, negative = inhibition in assay [2] is -25.4% (inactive); in assay [13] it was -8.24% (inactive); in assay [10] it was 3.67% (inactive). Moreover, the Potency entry in [3] and in assay [14] was “inactive” in each case. In addition, the activity, negative = inhibition in assay [4] was 2.9% (inactive). The compound was called inactive in assay [7]. In addition, the max response amounted to 8.31% in assay [10] (setting [19]) and 12.9% in assay [10] (setting [20]).
